Laboratory results as given in the supplement of paper PMC6607015.
Where a name gives a salt, the structure may show the parent alone.

Tests used:
Conditions in all cases: compound concentration in added solution (µM; 5 µl added to 20 µl cells): 10; 18 h
A431 [1] = assay: LBPA endosome anti-LBPA integrated intensity (sum per cell), Z-score; higher = more LBPA staining
In short: (§1)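 HeLa MZ or A431 cells (3,500/well in 20 µl) were seeded onto 5 µl of 10 µM compound solution in duplicate 384-well imaging plates, incubated 18 h, then fixed in 4% PFA. Cells were stained with 6C4 anti-LBPA antibody, filipin, propidium iodide and CellTracker green, and four 20× images were taken per well. MetaXpress segmentation gave per-cell integrated LBPA or filipin intensity, either whole-cell or within LBPA endosomes. Values are Z-scores normalised in AcuityXpress.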

HeLa MZ [2] = assay: as above
In short: as §1

A431 [3] = assay: whole-cell filipin (free cholesterol) integrated intensity, Z-score; higher = more cholesterol staining
In short: as §1

HeLa MZ [4] = assay: as above
In short: as §1

A431 [5] = assay: filipin (cholesterol) integrated intensity within LBPA endosomes, Z-score; higher = more cholesterol in LBPA endosomes
In short: as §1

HeLa MZ [6] = assay: as above
In short: as §1

| Structure (SMILES) | LBPA endosome anti-LBPA integrated intensity (z-score) (A431 [1]) | LBPA endosome anti-LBPA integrated intensity (z-score) (HeLa MZ [2]) | whole-cell filipin (z-score) (A431 [3]) | whole-cell filipin (z-score) (HeLa MZ [4]) | filipin (z-score) (A431 [5]) | filipin (z-score) (HeLa MZ [6]) |
| --- | --- | --- | --- | --- | --- | --- |
| Cc1nc2n(c(=O)c1CCN1CCC(c3noc4cc(F)ccc34)CC1)CCCC2 [Risperidone] | 0.208 | 1.64 | 0.491 | 0.264 | -0.0506 | 0.539 |
| CN(C/C=C/c1ccccc1)Cc1cccc2ccccc12 [Naftifine hydrochloride] | -0.115 | -0.525 | 0.224 | -0.277 | -0.136 | -0.339 |
| CC[C@H](c1ccc(O)cc1)[C@@H](CC)c1ccc(O)cc1 [Hexestrol] | -0.48 | -0.198 | -0.492 | -0.508 | -0.435 | -0.383 |
| CCCCN1CCCCC1C(=O)Nc1c(C)cccc1C (centres undefined) [Bupivacaine hydrochloride] | -0.317 | -0.117 | -0.729 | -0.969 | -0.543 | -0.511 |
| C#C[C@]1(O)CC[C@H]2[C@@H]3CCC4=CC(=O)CC[C@@H]4[C@H]3CC[C@@]21CC [Norgestrel-(-)-D] | -0.501 | -0.275 | -0.421 | -0.79 | -0.478 | -0.446 |
| CC1=C(/C=C/C(C)=C/C=C/C(C)=C\C(=O)O)C(C)(C)CCC1 [Isotretinoin] | -0.383 | -0.562 | -0.622 | -0.961 | -0.488 | -0.54 |
| CCOC(=O)N1CCC(=C2c3ccc(Cl)cc3CCc3cccnc32)CC1 [Loratadine] | 0.316 | 0.865 | 0.633 | 0.548 | 0.439 | 0.942 |
| Cc1ncc([N+](=O)[O-])n1CC(O)CCl (centres undefined) [Ornidazole] | -0.468 | -0.445 | -0.79 | -0.699 | -0.356 | -0.454 |
| Cc1cc(C(=O)NNCc2ccccc2)no1 [Isocarboxazid] | -0.549 | -1.31 | -0.396 | -0.63 | -0.553 | -0.513 |
| CCCCCN(CCCCC)C(=O)C(CCC(=O)O)NC(=O)c1ccc(Cl)c(Cl)c1 (centres undefined) [Lorglumide sodium salt] | -0.556 | 0.0228 | -0.478 | -0.52 | -0.482 | -0.502 |
| COc1ccc(Cl)cc1C(=O)NCCc1ccc(S(=O)(=O)NC(=O)NC2CCCCC2)cc1 [Glibenclamide] | -0.686 | -1.35 | -0.573 | 0.104 | -0.559 | -0.567 |
| CNC(C)CCC=C(C)C (centres undefined) [Isometheptene mucate] | -0.484 | -0.292 | 0.117 | -0.234 | -0.458 | -0.578 |
| CN(C)CCC[C@@]1(c2ccc(F)cc2)OCc2cc(C#N)ccc21 [Escitalopram] | -0.359 | 1.34 | 0.0689 | 0.675 | -0.134 | 0.883 |
| CC(=O)N(CC(O)CN(C(C)=O)c1c(I)c(C(=O)NCC(O)CO)c(I)c(C(=O)NCC(O)CO)c1I)c1c(I)c(C(=O)NCC(O)CO)c(I)c(C(=O)NCC(O)CO)c1I (centres undefined) [Iodixanol] | -0.538 | -0.533 | -0.268 | -0.245 | -0.464 | -0.482 |
| O=C1C(O)=C([C@H]2CC[C@H](c3ccc(Cl)cc3)CC2)C(=O)c2ccccc21 [Atovaquone] | -0.63 | -0.824 | -0.408 | -0.361 | -0.555 | -0.654 |
| CCCN(CCC)C(=O)C(CCC(=O)O)NC(=O)c1ccccc1 (centres undefined) [Proglumide] | -0.629 | -1.36 | -1.22 | -0.766 | -0.53 | -0.607 |
| CC#C[C@]1(O)CC[C@H]2[C@@H]3CCC4=CC(=O)CCC4=C3[C@@H](c3ccc(N(C)C)cc3)C[C@@]21C [Mifepristone] | -0.423 | 0.259 | -0.703 | -0.6 | -0.386 | -0.393 |
| Fc1ccc(C(c2ccc(F)cc2)N2CCN(C/C=C/c3ccccc3)CC2)cc1 [Flunarizine dihydrochloride] | 0.53 | -0.311 | 0.301 | -0.958 | 0.627 | 0.163 |
| NS(=O)(=O)c1cc(Cl)c(Cl)c(S(N)(=O)=O)c1 [Dichlorphenamide] | -0.34 | -0.217 | -0.00386 | 0.196 | -0.409 | -0.301 |
| CCC(=O)O[C@@H](O[P@](=O)(CCCCc1ccccc1)CC(=O)N1C[C@H](C2CCCCC2)C[C@H]1C(=O)O)C(C)C [Fosinopril] | -0.177 | -0.153 | -0.025 | 0.0232 | -0.364 | -0.383 |
| CCC[C@@H]1C[C@@H](C(=O)N[C@@H]([C@H]2O[C@H](SC)[C@H](O)[C@@H](O)[C@H]2O)[C@@H](C)O)N(C)C1 [Lincomycin hydrochloride] | -0.565 | -0.696 | -0.903 | -1.08 | -0.504 | -0.682 |
| CN(C)CC/C=C1\c2ccccc2CSc2ccccc21 [Dosulepin hydrochloride] | 1.61 | 0.828 | 1.17 | 0.164 | 1.82 | 0.976 |
| CN1C(C(=O)Nc2ccccn2)=C(O)c2ccccc2S1(=O)=O [Piroxicam] | -0.541 | -0.331 | -0.896 | -1.08 | -0.561 | -0.694 |
| C[C@H]1C[C@@H]2[C@H]([C@@H](O)C[C@@]3(C)[C@H]2CC[C@]3(O)C(=O)CO)[C@@]2(C)C=CC(=O)C=C12 [Methylprednisolone, 6-alpha] | -0.113 | 0.0903 | -0.236 | -0.329 | -0.297 | -0.497 |
